# According to the supplement of paper PMC10037445:
# In all, about 2,900 compounds were measured (“NF-kB SEAP reporter activity, fold change vs agonist alone”: median about 0.99, highest 2% from about 2.6 on). Shown is part of a subset that was picked to be rich in the highest values.
# What was measured:
# [1] = system: RAW-Dual; experiment: NF-kB SEAP reporter activity, fold change vs agonist alone; cytotoxicity flag (confluency mask): not cytotoxic; higher = enhanced NF-kB activity
# How it was run: (§1)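 Library stock was pin-tooled at 50 nL into 384-well plates of RAW-Dual macrophages (50,000 cells/well, DMEM), followed 1 h later by a PRR agonist, and the cells were kept at 37 °C, 5% CO2. Supernatant collected after 20 hours was read for IRF by QuantiLuc luminescence and for NF-κB by QuantiBlue absorbance at 620 nm. Reporter activity is fold change over agonist-alone wells, and a well counted as cytotoxic when its IncuCyte confluency was below 70% of agonist controls in both mask sets.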
# [2] = system: RAW-Dual; experiment: NF-kB SEAP reporter activity, fold change vs agonist alone; higher = enhanced NF-kB activity
# How it was run: as §1
# [3] = system: RAW-Dual; experiment: NF-kB SEAP reporter activity, fold change vs agonist alone; cytotoxicity flag (confluency mask): cytotoxic (confluency <70% of control); higher = enhanced NF-kB activity
# How it was run: as §1
# [4] = agonist: ODN 1826 (TLR9) 0.5 ug/mL
# [5] = agonist: Pam2CSK4 (TLR2/6) 0.1 ug/mL
# [6] = agonist: Pam3CSK4 (TLR2/1) 0.1 ug/mL
# [7] = library stock concentration (final ~1000-fold dilution): 10 mM, cytotoxicity flag (confluency mask): not cytotoxic, agonist: Imiquimod (TLR7) […]
# [8] = library stock concentration (final ~1000-fold dilution): 10 mM, cytotoxicity flag (confluency mask): not cytotoxic, agonist: MPLA (TLR4) […]
# [9] = library stock concentration (final ~1000-fold dilution): 10 mM, cytotoxicity flag (confluency mask): cytotoxic (confluency <70% of control), agonist: Imiquimod (TLR7) […]
# [10] = library stock concentration (final ~1000-fold dilution): 10 mM, cytotoxicity flag (confluency mask): cytotoxic (confluency <70% of control), agonist: MPLA (TLR4) […]
smiles,measurement,setting,value
CN1CCC(c2c(O)cc(O)c3c(=O)cc(-c4ccccc4Cl)oc23)C(O)C1.Cl (configuration not stated) (library stock concentration (final ~1000-fold dilution): 10 mM),NF-kB SEAP reporter activity,[1]; agonist: LPS (TLR4) 0.1 ug/mL,0.188
same,NF-kB SEAP reporter activity,[1]; [4],0.968
same,NF-kB SEAP reporter activity,[1]; [5],0.469
same,NF-kB SEAP reporter activity,[1]; [6],1.44
CN1CCC(c2c(O)cc(O)c3c(=O)cc(-c4ccccc4Cl)oc23)C(O)C1.Cl (configuration not stated),NF-kB SEAP reporter activity,[2]; [7],1.64
same,NF-kB SEAP reporter activity,[2]; [8],1.49
CC1(N)CCN(c2cnc(-c3cccc(Cl)c3Cl)c(N)n2)CC1.Cl,NF-kB SEAP reporter activity,[2]; [7],1.11
same,NF-kB SEAP reporter activity,[2]; [8],1.18
CC1(N)CCN(c2cnc(-c3cccc(Cl)c3Cl)c(N)n2)CC1.Cl (library stock concentration (final ~1000-fold dilution): 10 mM),NF-kB SEAP reporter activity,[1]; agonist: LPS (TLR4) 0.1 ug/mL,1.2
same,NF-kB SEAP reporter activity,[1]; [4],0.647
same,NF-kB SEAP reporter activity,[1]; [5],0.778
same,NF-kB SEAP reporter activity,[1]; [6],0.701
Cl.NCCCCC(N)C(=O)O (configuration not stated) (library stock concentration (final ~1000-fold dilution): 10 mM water),NF-kB SEAP reporter activity,[1]; agonist: LPS (TLR4) 0.1 ug/mL,1.04
same,NF-kB SEAP reporter activity,[1]; [4],1.11
same,NF-kB SEAP reporter activity,[1]; [5],1.21
same,NF-kB SEAP reporter activity,[1]; [6],1.17
Cl.NCCCCC(N)C(=O)O (configuration not stated),NF-kB SEAP reporter activity,"[2]; library stock concentration (final ~1000-fold dilution): 10 mM water, cytotoxicity flag (confluency mask): not cytotoxic, agonist: Imiquimod (TLR7) […]",0.925
same,NF-kB SEAP reporter activity,"[2]; library stock concentration (final ~1000-fold dilution): 10 mM water, cytotoxicity flag (confluency mask): not cytotoxic, agonist: MPLA (TLR4) […]",1.06
CCOC(=O)C(CCc1ccccc1)NC(C)C(=O)N1CCCC1C(=O)O.O=C(O)/C=C\C(=O)O (configuration not stated),NF-kB SEAP reporter activity,[2]; [7],0.942
same,NF-kB SEAP reporter activity,[2]; [8],1.06
CCOC(=O)C(CCc1ccccc1)NC(C)C(=O)N1CCCC1C(=O)O.O=C(O)/C=C\C(=O)O (configuration not stated) (library stock concentration (final ~1000-fold dilution): 10 mM),NF-kB SEAP reporter activity,[1]; agonist: LPS (TLR4) 0.1 ug/mL,1.08
same,NF-kB SEAP reporter activity,[1]; [4],1.04
same,NF-kB SEAP reporter activity,[1]; [5],1.03
same,NF-kB SEAP reporter activity,[1]; [6],1.02
CC12CCC(O)CC1=CCC1C2CCC2(C)C(C(O)CC(O)(C(F)(F)F)C(F)(F)F)CCC12 (configuration not stated) (library stock concentration (final ~1000-fold dilution): 10 mM),NF-kB SEAP reporter activity,[1]; agonist: LPS (TLR4) 0.1 ug/mL,0.54
same,NF-kB SEAP reporter activity,[1]; [4],0.663
same,NF-kB SEAP reporter activity,[1]; [5],0.739
same,NF-kB SEAP reporter activity,[1]; [6],0.489
CC12CCC(O)CC1=CCC1C2CCC2(C)C(C(O)CC(O)(C(F)(F)F)C(F)(F)F)CCC12 (configuration not stated),NF-kB SEAP reporter activity,[2]; [7],0.815
same,NF-kB SEAP reporter activity,[2]; [8],0.786
O=C(Nc1ccc2[nH]nc(-c3ccc4[nH]ccc4c3)c2c1)c1c(Cl)cccc1Cl,NF-kB SEAP reporter activity,[2]; [9],0.55
same,NF-kB SEAP reporter activity,[2]; [10],0.704
O=C(Nc1ccc2[nH]nc(-c3ccc4[nH]ccc4c3)c2c1)c1c(Cl)cccc1Cl (library stock concentration (final ~1000-fold dilution): 10 mM),NF-kB SEAP reporter activity,[3]; agonist: LPS (TLR4) 0.1 ug/mL,0.946
same,NF-kB SEAP reporter activity,[3]; [4],0.844
same,NF-kB SEAP reporter activity,[3]; [5],0.0858
same,NF-kB SEAP reporter activity,[3]; [6],0.202
C=CC(=O)N1CCC(Oc2nc(Nc3ccc(N4CCC(N5CCN(C)CC5)CC4)cc3)c(C(N)=O)nc2CC)C1 (configuration not stated),NF-kB SEAP reporter activity,[2]; [9],0.967
same,NF-kB SEAP reporter activity,[2]; [10],1.62
C=CC(=O)N1CCC(Oc2nc(Nc3ccc(N4CCC(N5CCN(C)CC5)CC4)cc3)c(C(N)=O)nc2CC)C1 (configuration not stated) (library stock concentration (final ~1000-fold dilution): 10 mM),NF-kB SEAP reporter activity,[3]; agonist: LPS (TLR4) 0.1 ug/mL,1.06
same,NF-kB SEAP reporter activity,[3]; [4],0.194
same,NF-kB SEAP reporter activity,[3]; [5],0.507
same,NF-kB SEAP reporter activity,[3]; [6],0.542
